# Measured values from PubChem BioAssay AID2435 (The Scripps Research Institute Molecular Screening Center, 2010).
# Among all 320,000 compounds or so, about 1,000 (0.31%) were called active. What follows is part of a selection rich in actives, with near analogues and random picks from the rest. Values without a mark were called inactive.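 Rule for the calls: active = activation above the mean of all tested compounds plus 3 SD, cutoff set per screening run (cut at about 20% in these data); inactive = the rest.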
# Target: Oxytocin receptor (Homo sapiens) (UniProt P30559)
# Sequence (P30559 whole entry, looked up): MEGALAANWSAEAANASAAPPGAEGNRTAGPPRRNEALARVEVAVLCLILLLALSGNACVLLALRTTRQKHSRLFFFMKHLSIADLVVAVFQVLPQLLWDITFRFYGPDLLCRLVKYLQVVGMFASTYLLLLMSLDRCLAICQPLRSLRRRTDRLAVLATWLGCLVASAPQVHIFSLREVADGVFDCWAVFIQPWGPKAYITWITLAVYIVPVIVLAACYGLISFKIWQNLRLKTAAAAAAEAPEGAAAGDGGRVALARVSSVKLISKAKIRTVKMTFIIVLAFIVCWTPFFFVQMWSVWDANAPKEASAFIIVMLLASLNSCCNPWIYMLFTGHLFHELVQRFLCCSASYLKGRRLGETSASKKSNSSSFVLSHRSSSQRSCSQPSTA
# Assay: human OXTR agonists, primary screen, fluorescence, CHO-OTR cells, Fluo-8 calcium (AID 2435);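 note: peak over basal fluorescence ratio from a 100 s FLIPR kinetic read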
# Conditions: Fluo-8 calcium fluorescence, at 3 µM, stronger effect = higher value, normalized: DMSO 0%, oxytocin 100%
row,SMILES,activation
1,C=CCN(C(=O)Nc1ccc2oc(C)nc2c1)c1ccccc1,-0.77%
2,COc1ccc(CN2C(=O)CC(Cc3ccc(C)cc3)C2=O)cc1OC (stereo unspecified),-1.49%
3,COc1ccccc1NC(=O)/C=C/C(N)=O,0.46%
4,CC(C)(C)c1ccc(/C=C/C(=O)Nc2ncccn2)cc1,-1.37%
5,Cn1c(=O)c(=O)n(C)c2cc(S(=O)(=O)CCC(=O)N3CCCCC3)ccc21,-0.07%
6,COc1ccc(C(=O)NC(=S)NNC(=O)CCc2ccccc2)cc1,46% (active)
7,O=C(Nc1ccc(O)cc1)c1ccc(NC(=O)c2ccco2)cc1,1.38%
8,C/C(=N/NS(=O)(=O)c1ccccc1)c1ccc(NC(=O)C(F)(F)F)cc1,-0.88%
9,Cc1ccc2oc(=O)c3cnn(CC(=O)N(Cc4ccco4)C4CCCCC4)c3c2c1,-1.36%
10,CCOC(=O)Cn1c(=O)oc2cc(S(=O)(=O)N(C)Cc3ccco3)ccc21,1.29%
11,Cc1oc2nc(SCC(=O)Nc3ccc(S(N)(=O)=O)cc3)nc(NC(=O)c3ccccc3)c2c1C,0.48%
12,CCCCCN(C(=O)CCC(=O)OCC(=O)NCc1ccc(OC)cc1)c1c(N)n(CCCC)c(=O)[nH]c1=O,-0.95%
13,COc1ccc(C(=O)NNC(=S)NC(=O)c2ccccc2[N+](=O)[O-])cc1,-2.16%
14,O=C(NCc1ccco1)/C(=C/c1cccc([N+](=O)[O-])c1)NC(=O)c1ccco1,-0.34%
15,O=C(O)c1ccc2c3c(cccc13)C(=O)N(OS(=O)(=O)c1ccccc1)C2=O,0.06%
16,O=C(/C=C(O)/C=C/c1ccc(O)cc1)/C=C/c1ccc(O)cc1,99.9% (active)
17,CCOC(=O)CN(C)S(=O)(=O)c1ccc(-c2cc(C(=O)OC)sc2C(F)(F)F)cc1,1.32%
18,Cc1cccc(OCC(=O)NC(=S)Nc2ccccc2N2CCOCC2)c1,-0.15%
19,Cc1ccc(NC(=O)CN(C)C(=O)c2cccc(S(=O)(=O)N3CCCC3)c2)cc1,-1.01%
20,CCCc1nc2ccccc2c(C(=O)OCc2nnc(-c3cc(OC)c(OC)c(OC)c3)o2)c1CC,0.34%
21,N#C/C(=C/c1ccc(N2CCOCC2)o1)C(=O)N1CCOCC1,4.33%
22,CCC(C(=O)Nc1ccc(C(C)C)cc1)c1ccccc1 (stereo unspecified),41.5% (active)
23,Cc1ccc(-c2nn(-c3ccccc3)cc2/C=N/NC(=O)c2ccc3c(c2)OCO3)cc1,-1.39%

row,SMILES,activation
1,COC(=O)c1nn(-c2cccc(Cl)c2)ccc1=O,0.3%
2,CC(=O)Nc1ccccc1Sc1ccc2c3c(cccc13)C(=O)N(c1ccc(C)cc1)C2=O,-0.75%
3,COC(=O)c1sc(-c2ccc(C(C)(C)C)cc2)cc1NC(=O)/C=C/C(=O)O,21.9% (active)
4,Cc1onc(-c2ccccc2)c1C(=O)NNC(=S)NC(=O)c1ccc(F)cc1,32.9% (active)
5,COc1cc(C(=O)NC2CCN(C)CC2)ccc1Nc1ncc2c(n1)N(C1CCC(O)CC1)CCC(=O)N2C (stereo unspecified),0.79%
6,Cc1nc(C(=O)NCc2ccccc2)sc1C1(C)CC(c2cccnc2)=NO1 (stereo unspecified),21.7% (active)
7,Cc1cc(F)ccc1N1CCC(N2CCN(C)C(CCO)C2)CC1 (stereo unspecified),0.09%
8,COc1cc(C(F)(F)F)c(C(=O)N(C)c2ccc(Cl)cc2)cn1,-1.66%
9,Cc1ccc(O)c(NC(=S)NC(=O)COc2ccc(Br)cc2)c1,51.9% (active)
10,COC(=O)C1(S(=O)(=O)C2(C(=O)OC)CCCC2)CCCC1,-0.45%
11,CSc1ncccc1C(=O)Nc1cccc(S(=O)(=O)N2CCOCC2)c1,3.66%
12,Cc1ccc(-c2cc(C(=O)NN)n[nH]2)o1,-1.85%
13,CCS(=O)(=O)N1CCCC(C(=O)NCCCN(C)Cc2ccccc2)C1 (stereo unspecified),-0.22%
14,O=C(CCCN=C1NS(=O)(=O)c2ccccc21)OCC(=O)c1ccc(F)c(F)c1,30.8% (active)
15,CCCCCCCCCCCCN1C(=O)CSC1c1cccnc1 (stereo unspecified),-0.53%
16,O=c1c2ccccc2nc2n1C(CSCc1ccccc1)CS2 (stereo unspecified),0.87%
17,C=CCNC(=O)/C=C/c1ccc(C(C)C)cc1,-2.22%
18,N#C/C(=C/c1ccc(N2CCCCC2)o1)C(=O)NCCc1c[nH]c2ccccc12,27.2% (active)
19,O=C(CCNC(=O)c1ccccc1)Nc1nc2ccccc2s1,2.26%
20,O=C(c1cccnc1)N1CCN(S(=O)(=O)c2cccs2)CC1,0.18%
21,O=C(C1CCCN1S(=O)(=O)c1ccc(Br)cc1)N1CCOCC1 (stereo unspecified),-0.61%
22,COc1ccc(CNC(=O)c2nnn(CC(=O)Nc3cc(C)cc(C)c3)c2N)cc1,0.21%
23,O=C(NCC1CCN(Cc2ccccc2Cl)CC1)Nc1cccc(Cl)c1,4.22%
